Results on 27 molecules are retold here after PubChem BioAssay (NCI).

The panel holds about 83,000 compounds, 20% with a hit somewhere; the sample as a whole holds those more often.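 Percent growth is the endpoint: 0 to 100 indicates growth inhibition (40 means 60% inhibition), 0 means no net growth, and negative values indicate cell death.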 Values without a mark were called inactive. Active and inactive are the calls of the source. Rule for the calls: active = growth percent below 10; inactive = the rest.

Common to all, as to test: NCI-60 one-dose screen, 48 h (100 = growth as untreated, 0 = no growth, -100 = all killed)
Holding throughout (conditions): 10 µM unless noted

Experiment [1] relates to HCT-15 colon.
Experiment [2] concerns HT29 colon.
In experiment [3] the test system is SNB-75 CNS.
The subject of experiment [4] is SNB-19 CNS.
In experiment [5] the test system is U251 CNS.
In experiment [6] the test system is PC-3 prostate.
Experiment [7] deals with SK-MEL-5 melanoma.
The subject of experiment [8] is UACC-62 melanoma.
Experiment [9] relates to LOX IMVI melanoma.
In experiment [10] the test system is SK-MEL-28 melanoma.

On to `S=C=NP1(N=C=S)=NP(N=C=S)(N=C=S)=NP(N=C=S)(N=C=S)=NP(N=C=S)(N=C=S)=N1` (stereo not given), for which the growth in experiment [1] was 103%; in experiment [2] it was 92.9%; in [3], 80.7%; in experiment [4], 109%; in experiment [5], 94.7%; in experiment [6], 86.4%. In addition, the growth was 98.6% in experiment [7], 97.7% in [8], 97.8% in experiment [9] and 107% in experiment [10].

Turning to `Cn1c(I)c(C#C[Si](C)(C)C)c(=O)[nH]c1=O`, the growth was -37.6% (active) in experiment [1]; -60% (active) in experiment [2]; 75.2% in [3]; 100% in experiment [4]; 51.5% in experiment [5]; 4.88% (active) in experiment [6]. Besides, the growth in experiment [7] is 98.3%; in experiment [8], 11.8%; in [9], -69.9% (active); in experiment [10], -82% (active).

Turning to `Cc1nssc1=S`, the growth in [1] was 104%; in [2] it was 102%; in experiment [3], 92.3%; in experiment [4], 96.5%; in experiment [5] it was 102%; in experiment [6], 88.2%. In addition, the growth in [7] is 108%; in experiment [8], 104%; in [9] it was 89.4%; in experiment [10] it was 101%.

With `COc1ccc(-c2nn(-c3ccc(NC(=O)Nc4ccc(Cl)c(C(F)(F)F)c4)cc3)cc2-c2ccncc2)cc1Cl`, the growth in [1] is 4.89% (active); in [2] it was 1.91% (active); in [3], 32.8%; in [4], 30.1%; in [5], -7.17% (active); in [6] it was 4.33% (active). Also, the growth in [7] was -86.8% (active); in [8], 0.79% (active); in [9], 2.18% (active); in experiment [10], 12.2%.

Regarding `O=C(Nc1cccc(-n2ccc3c(NC(=O)c4ccccc4)nccc32)c1)Nc1cc(C(F)(F)F)cc(C(F)(F)F)c1`, the growth in [1] is 5.94% (active); in [2], -16.3% (active); in [3] it was 38.7%; in [4] it was 20.5%; in experiment [5], 0.587% (active); in experiment [6], 11.1%. Moreover, the growth in experiment [7] is -82.1% (active); in experiment [8] it was 11.6%; in experiment [9], 22.5%; in experiment [10] it was 35.4%.

In the case of `O=C1C(Cl)=C(Nc2ccccc2)C(=O)C(Cl)=C1Nc1ccccc1`, the growth in experiment [1] is 109%; in [2], 112%; in experiment [3] it was 113%; in [4] it was 129%; in experiment [5] it was 104%; in experiment [6], 109%. The growth in experiment [7] is 112%; in [8], 111%; in experiment [9], 96.9%; in experiment [10], 119%.

On to `CN(C)c1ccc2cc(-c3nc4ccccc4s3)c(N)nc2c1`, for which the growth in [1] was 41%; in [2] it was 23.9%; in experiment [3], 63.9%; in experiment [4], 60.7%; in [5] it was 33.2%; in experiment [6] it was 20.2%. The growth in experiment [7] is 58.7%; in experiment [8] it was 95.5%; in experiment [9], 85.3%; in [10] it was 98.3%.

With `CCOC(=O)C1=C(N)Oc2cc(OC)ccc2C1c1ccc(F)c(F)c1` (stereo not given), the growth in [1] was 22.3%; in [2] it was 2.96% (active); in [3], 5.44% (active); in [4], 28.1%; in experiment [5], 28.2%; in [6] it was 26.8%. In addition, the growth in experiment [7] is 12.8%; in experiment [8], 25.5%; in experiment [9] it was 43.8%; in experiment [10], 63.2%.

As to `C#CCn1c(-c2cc(OC)c(OC)cc2Br)nc(-c2ccccc2)c1-c1ccccc1`, the growth in experiment [1] was 29.7%; in experiment [2], 9% (active); in [3], 43.1%; in experiment [4] it was 55%; in [5], 45.4%; in experiment [6], 25.2%. Besides, the growth in [7] was 12.4%; in experiment [8] it was 40%; in experiment [9], 34.9%; in [10], 69.8%.

In the case of `COc1ccc2c(c1)nnc1c3cccnc3[nH]c21`, the growth in experiment [1] was 12.2%; in experiment [2], -27.1% (active); in experiment [3] it was -14.2% (active); in experiment [4], 11.5%; in experiment [5], -4.49% (active); in experiment [6], 29.3%. In addition, the growth in [7] was 46.2%; in [8] it was -0.424% (active); in [9], -30.8% (active); in experiment [10], 31.9%.

As to `O=S(=O)(Nc1cccc2cc(OS(=O)(=O)c3ccccc3)ccc12)c1ccccc1`, the growth is 34.4% in experiment [1]; 19.2% in experiment [2]; 49.6% in experiment [3]; 78.2% in experiment [4]; 48.5% in experiment [5]; 59% in [6]. Also, the growth in [7] is 53.4%; in [8], 61%; in experiment [9], 55.4%; in [10] it was 66.4%.

Consider `N#Cc1c(N)nc2c(c1N)C(c1ccc(Cl)cc1)C1=C(CCCC1=O)N2c1sc2c(c1C#N)CCCC2` (stereo not given), for which the growth was 102% in [1]; 81.2% in experiment [2]; 91.4% in experiment [3]; 92.4% in [4]; 99.7% in experiment [5]; 89% in [6]. Further, the growth was 98.6% in experiment [7], 88.3% in [8], 81.5% in [9] and 96.6% in experiment [10].

Consider `COc1ccc(Cn2cc(COc3ccc4c5ccnc(C)c5n(CCCc5ccccc5)c4c3)nn2)cc1`, for which the growth in [1] is 68.4%; in experiment [2], 43.5%; in experiment [3], 51%; in experiment [4] it was 84.4%; in experiment [5], 64.9%; in experiment [6] it was 74.8%. In addition, the growth in experiment [7] was 79.1%; in experiment [8] it was 34.8%; in experiment [9], 70.3%; in [10], 76.2%.

For the molecule `Oc1ccccc1/C=N/c1ccccn1`, the growth is 104% in experiment [1]; 114% in [2]; 98% in experiment [3]; 88% in [4]; 99% in [5]; 91.4% in [6]. Further, the growth was 97% in [7], 106% in [8], 94.4% in experiment [9] and 117% in experiment [10].

For the molecule `O=C(NCCNc1nccc(-c2c(-c3cccc(O)c3)nc3sccn23)n1)c1cc(N2CCOCC2)cc(C(F)(F)F)c1`, the growth in experiment [1] is 92%; in [2] it was 49.2%; in experiment [3], 83.2%; in [4], 125%; in experiment [5], 105%; in [6] it was 78.2%. The growth in [7] is 58.4%; in experiment [8], 8.5% (active); in [9], 52.3%; in experiment [10] it was 44.4%.

`COc1ccc(Cl)cc1NC(=O)c1cc2c([nH]1)-c1nc(N)sc1CCC2`: the growth is 97.7% in [1]; 83.2% in [2]; 105% in [3]; 112% in experiment [4]; 101% in [5]; 97.8% in [6]. The growth is 101% in experiment [7], 93.1% in experiment [8], 91.7% in experiment [9] and 103% in experiment [10].

`CC(C)CCC[C@@H](C)[C@H]1CC[C@H]2[C@@H]3CC=C4N(c5ccccc5)C(=O)CC[C@]4(C)[C@H]3CC[C@]12C`: the growth is 96.4% in [1]; 90.3% in [2]; 93.6% in experiment [3]; 109% in experiment [4]; 101% in experiment [5]; 80.4% in experiment [6]. Also, the growth in [7] is 99.1%; in experiment [8], 98.9%; in [9] it was 98%; in experiment [10] it was 106%.

Turning to `COC(=O)Nc1nc2ccc(Sc3ccccc3)cc2[nH]1`, the growth was 13.8% in [1]; 4.14% (active) in [2]; 21.7% in experiment [3]; 31.3% in experiment [4]; 17% in experiment [5]; 26.6% in [6]. Further, the growth in [7] was 8.9% (active); in [8], 35.9%; in experiment [9], 19.3%; in experiment [10], 48.9%.

For the molecule `N#CC(C#N)=C(C#N)c1c[nH]c2ccccc12`, the growth in experiment [1] was 73.3%; in [2], 80.4%; in experiment [3] it was 79.6%; in [4], 92.9%; in experiment [5] it was 86.3%; in [6] it was 73.1%. Also, the growth in experiment [7] is 92.8%; in [8], 82.9%; in experiment [9], 82.3%; in experiment [10], 108%.

As to `CCC1CN2C(=N1)c1ccccc1-c1cc(Cl)ccc12` (stereo not given), the growth in [1] was 18.3%; in experiment [2], 5.27% (active); in experiment [3], 42.6%; in [4] it was 26.2%; in [5], 14.8%; in experiment [6] it was 21.6%. In addition, the growth in [7] is -5.14% (active); in experiment [8], 3.38% (active); in experiment [9], 2.76% (active); in experiment [10], 70.7%.

`C[C@]12CC[C@@H]3c4ccc(O)c(N)c4CC[C@H]3[C@@H]1CC[C@@H]2O`: the growth is 101% in experiment [1]; 103% in [2]; 94.3% in experiment [3]; 109% in [4]; 110% in experiment [5]; 97.6% in experiment [6]. The growth was 99.5% in experiment [7], 97.1% in experiment [8], 96.7% in experiment [9] and 118% in experiment [10].

Consider `Cc1cccc(NCS(=O)(=O)O)c1`, for which the growth in experiment [1] was 101%; in experiment [2], 101%; in experiment [3], 106%; in experiment [4], 101%; in [5], 87.8%; in experiment [6] it was 93%. Moreover, the growth in experiment [7] was 99.7%; in experiment [8], 113%; in [9] it was 95.2%; in experiment [10], 113%.

As to `CC(C(C(=O)N1CCCCC1)N1CCCCC1)N1CCCCC1` (stereo not given), the growth in [1] is 107%; in [2] it was 105%; in experiment [3] it was 100%; in experiment [4], 103%; in experiment [5], 97.9%; in [6], 107%. Moreover, the growth in [7] was 112%; in experiment [8] it was 102%; in experiment [9], 107%; in experiment [10] it was 107%.

Take `O=C(c1ccccc1)[C@H]1[C@@H]2CCCN2[C@]2(C(=O)Nc3ccc(F)cc32)[C@]12C(=O)Nc1ccccc12`: the growth in experiment [1] was 86.9%; in [2], 89.8%; in experiment [3], 83.2%; in [4] it was 90.8%; in experiment [5] it was 80.5%; in experiment [6] it was 65.7%. The growth in experiment [7] is 83.6%; in experiment [8] it was 70.7%; in experiment [9], 91.3%; in experiment [10], 92.8%.

With `CC[C@H]1[C@@H]2C=C[C@@H]3[C@H]4C/C=C\C(=O)NCCC[C@@H]5NC(=O)/C(=C(O)/C=C/[C@@H]4C[C@@H]3[C@H]2C[C@H]1C)C5=O`, the growth in experiment [1] is -29.4% (active); in [2], 14.4%; in experiment [3], -85.6% (active); in experiment [4], -40.6% (active); in experiment [5] it was 46.5%; in experiment [6] it was -35.3% (active). The growth in [7] was -70.4% (active); in experiment [8], 72.6%; in experiment [9], -84.8% (active); in [10], 60.9%.

As to `CC12CCC3C(CCC4CC(O)CCC43C)C1C/C(=C/O)C(=O)O2` (stereo not given), the growth is 106% in [1]; 102% in experiment [2]; 110% in experiment [3]; 101% in [4]; 104% in experiment [5]; 97.8% in experiment [6]. Also, the growth in experiment [7] was 92.9%; in experiment [8] it was 100%; in [9] it was 101%; in experiment [10], 112%.

Take `NCC(=O)NS(=O)(=O)OC[C@H]1O[C@@H](n2cnc3c(N)ncnc32)[C@H](O)[C@@H]1O`: the growth is 11.4% in experiment [1]; 6% (active) in experiment [2]; -6.72% (active) in [3]; -6.06% (active) in experiment [4]; -39.3% (active) in experiment [5]; 9.66% (active) in [6]. In addition, the growth in experiment [7] was -0.341% (active); in [8], 30.7%; in experiment [9], -45.6% (active); in experiment [10] it was 8.36% (active).
